# Screening data from PubChem BioAssay.
# This is a sample that favours compounds with a hit; in the whole collection about 1.7% have one here.
# Glyco luc inh = blocks N-linked glycosylation in D54 reporter cells; D54 ERlucT glycosylation luciferase reporter, 24 h; percent of 100 nM tunicamycin response; reporter increase, % at 12.5 µM; hit rate 0.23% among 360,000; AID 588692;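 active = mean luciferase reporter signal, scaled so untreated is 0 and the glycosylation-blocking control 100, at or above a set limit in every replicate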;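 also: luciferase carries N-glycosylation sites so blocking glycosylation raises the light; 0% = median of neutral control wells and 100% = median of 100 nM tunicamycin wells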
# aDG glyco up = alpha-DG glycosylation activation. activation, % at 10 µM. Pro5-aDG cells, alpha-DG glycosylation AlphaScreen (IIH6); 0% Pro5, 100% B10-LARGE cell signal. AID 624168. hit rate 0.22% among 360,000;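 active = activation of at least 8% versus controls, or a plate z-score of at least 8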;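 also: Pro5 are CHO cells carrying HIG-tagged alpha-DG that lacks glycosylation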
# Vif inh = blocks HIV Vif function. HEK293T cells, Vif self-association by quenched fluorescence, imaging, 24 h. AID 602346. inhibition, % at 7.49 µM. hit rate 0.35% among 340,000; in the data active = inhibition above about 50%, passing the limit was not always enough
# H9c2 protect = modulators protecting cardiomyocytes from myocardial damage | hit rate 0.63% among 360,000 | protection from H2O2 cell death, % at 20 µM | H9c2 cardiomyocytes, H2O2 injury protection, ATPLite, 2 h;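 active = compounds giving at least 50% protection of heart cells from peroxide-induced death in the single-dose screen, raw or plate-pattern-corrected value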;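 also: 0% = DMSO wells with peroxide and 100% = DMSO wells without peroxide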
# ARNT-TACC3 inh = disrupts binding between human ARNT and TACC3. Q9Y6A5. hit rate 0.66% among 390,000. AlphaScreen His-ARNT PAS-B/GST-TACC3 binding, luminescence; TACC3 fragment carries E629A point mutation. AID 623870. inhibition, % at 9.99 µM;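 active = mean inhibition of replicates at least 50% and at least half of replicates each reaching 50%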;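 also: 0% = complete ARNT plus TACC3 wells and 100% = ARNT alone without TACC3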
# * hit, by the source's call; ? = inconclusive; · = not tested or not shown; + = active, no number.
SMILES,Glyco luc inh,aDG glyco up,Vif inh,H9c2 protect,ARNT-TACC3 inh
O=S(=O)(N[C@@H]1CC[C@@H](CCn2cc(-c3cccnc3)nn2)O[C@@H]1CO)c1ccc(F)cc1,·,·,·,·,6
Cc1cc2oc3ccc(NCCCn4ccnc4)cc3c(=O)c2cc1C,-6,1,154*,-20,-8
O=C(COc1ccc2c3c(c(=O)oc2c1)CCC3)NCc1ccccn1,-1,0,2,2,4
COc1ccc(C(=O)N/N=C/c2sc3ccccc3c2O)cc1,-11,1,·,23,78*
CC(OC(=O)Cc1n[nH]c(=O)c2ccccc12)C(=O)Nc1ccc(S(N)(=O)=O)cc1 (stereo not given),3,0,12,48,0
COc1ccccc1Nc1nc(N)nc(CN2CCOCC2)n1,5,0,14,8,36
CNc1ccc(Br)cc(C(=O)/C=C/c2cccc(Cl)c2Cl)c1=O,-7,0,-3,-8,-3
Cc1cc2c(cc1S(=O)(=O)N1CCN(c3ccccc3)CC1)OCC(=O)N2,0,0,?,1,-4
O=c1cc[nH]c2c1ccc1c(=O)cc[nH]c12,1,2,7,0,74*
CN(C)c1ccc(-n2cccc2/C=C/[N+](=O)[O-])cc1,64*,0,-2,-1,8
COc1ccccc1NC(=O)CSc1ccc2nnc(-c3ccccn3)n2n1,2,0,2,5,19
Cc1ccc(Cn2c(=N)c(S(=O)(=O)c3ccc(Br)cc3)cc3c(=O)n4ccccc4nc32)cc1,-2,2,53*,-4,-3
COc1cccc(C(=O)CSc2nnc(-c3cc(OC)c(OC)c(OC)c3)o2)c1,1,0,0,58*,-2
c1ccc(Cc2nnc(Sc3ccccc3)c3ccccc23)cc1,36*,0,23,29,0
COc1cc(NC(=O)c2c(OC)cccc2OC)ccc1NC(=O)c1cc2ccccc2o1,4,0,-9,54*,0
Cc1ccc(S(=O)(=O)/C(C#N)=C/c2c(N3CCCCC3)nc3ccccn3c2=O)cc1,1,0,-2,-1,·
O=C(COC(=O)c1ccc([N+](=O)[O-])s1)Nc1ccccc1,4,0,-7,21,2
Cc1ccccc1Cn1ccc(NC(=O)c2cnn3c(C(F)(F)F)cc(-c4ccco4)nc23)n1,-3,0,-8,60*,-6
O=C(Nc1ccc(NC(=S)NC(=O)c2ccco2)cc1)c1ccc(Br)cc1,0,0,53*,-1,·
Cc1ccccc1C(=O)N1CCN(c2ccccn2)CC1,0,0,-9,9,-3
Cc1cc(C)cc(N=C2NC(=O)CS2)c1,-2,0,-6,10,1
CCNC(=O)C[C@@H]1CC[C@H]2[C@H](COc3ccc(NC(=O)Nc4c(C)noc4C)cc3C(=O)N2C)O1,·,·,·,·,-5
Oc1cc(NCc2ccc(Cl)cc2)cc2cccnc12,23,1,14,-16,37*
O=C(Oc1c(CN2CCOCC2)cc(Cl)c2cccnc12)c1ccccc1Cl,-11,0,-6,23,71*
Cc1ccc(N(C)S(=O)(=O)c2cccc(C(=O)NC3CC(C)(C)NC(C)(C)C3)c2)cc1,-2,0,-8,12,-2
Cc1cc(C)cc(NC(=O)Nc2ccc3c(c2)C(=O)N(C)[C@H]2CC[C@@H](CC(=O)O)O[C@H]2CO3)c1,·,·,·,·,-6
Cc1ccc(S(=O)(=O)Nc2ccc3c(c2)CC(=O)N([C@@H](C)CO)C[C@@H](C)[C@@H](CN(C)Cc2ccc(C(=O)Nc4ccccc4N)cc2)O3)cc1,·,·,·,·,4
Cc1ccc(Cl)cc1N1CCN(C(=O)C2CCN(S(=O)(=O)c3cccnc3)CC2)CC1,-3,7.5*,-3,-24,19
C[C@@H](NC(=O)c1nc[nH]c1C(=O)NCC(=O)OCc1ccccc1)c1ccccc1,2,0,-2,92*,7
CC(C)NC(=O)Nc1cccc2c1O[C@H](CN(C)Cc1ccc(Oc3ccccc3)cc1)[C@@H](C)CN([C@@H](C)CO)C2=O,·,·,·,·,+
